# Rows were chosen to be rich in hits. Some 2.6% of all compounds tested hit in one or more screens of this group.
# PAD4 FP inh: human PAD4 inhibitors, primary screen, biochemical, fluorescence polarization, 1536-well format; recombinant PAD4, RCA probe fluorescence polarization; inhibition, % at 6.36 µM; AID 485272, 2010; 0.41% of 330,000 active; Protein-arginine deiminase type-4 (Homo sapiens), Q9UM07;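 active = percent inhibition above a cutoff equal to the mean of all tested compounds plus 3 SD, cut at about 15% in these data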;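 also: 0% = PAD4 with RCA probe and DMSO and 100% = probe without PAD4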
# Target sequence (Q9UM07 whole entry, looked up): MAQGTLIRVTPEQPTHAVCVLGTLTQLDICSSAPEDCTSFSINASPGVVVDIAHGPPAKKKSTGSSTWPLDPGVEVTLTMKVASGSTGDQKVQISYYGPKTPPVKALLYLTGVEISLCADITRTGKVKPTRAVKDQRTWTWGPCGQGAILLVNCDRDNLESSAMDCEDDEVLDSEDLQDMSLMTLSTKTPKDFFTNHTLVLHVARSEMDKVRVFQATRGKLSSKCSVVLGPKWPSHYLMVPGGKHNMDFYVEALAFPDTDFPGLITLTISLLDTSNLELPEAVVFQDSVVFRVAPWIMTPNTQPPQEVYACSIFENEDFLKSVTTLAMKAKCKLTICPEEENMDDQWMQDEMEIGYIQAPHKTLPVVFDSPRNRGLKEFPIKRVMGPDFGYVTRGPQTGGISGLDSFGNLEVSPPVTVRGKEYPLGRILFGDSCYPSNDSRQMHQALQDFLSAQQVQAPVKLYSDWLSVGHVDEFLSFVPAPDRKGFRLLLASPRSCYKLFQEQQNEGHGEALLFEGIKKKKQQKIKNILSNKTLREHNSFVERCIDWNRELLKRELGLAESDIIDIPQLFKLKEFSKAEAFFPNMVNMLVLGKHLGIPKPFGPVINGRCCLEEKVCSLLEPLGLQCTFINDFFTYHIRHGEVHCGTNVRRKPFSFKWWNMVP
# TCR-CD3 inh: inhibitors of human TCR-CD3 interaction, primary screen, biochemical, fluorescence, TAMRA-labeled TCR probe. T-cell receptor (TCR). inhibition, % at 9.4 µM. 0.37% of 360,000 active. AID 651800, 2012; in the data active = inhibition above about 19%;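 also: recombinant mutant TCR 2C K166C tagged with TAMRA read by polarization; 0% = receptor in buffer alone and 100% = receptor with positive control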
# PME-1 inh: PME-1 inhibitors via competitive probe labeling, primary screen, biochemical, fluorescence polarization, FP-Rh probe, HTS; recombinant PME-1; 0.53% of 320,000 active; inhibition, % at 5.9 µM; Protein phosphatase methylesterase 1 (Homo sapiens), Q9Y570;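 active = inhibition above the campaign mean of all compounds plus 3 SD, cut at about 26% in these data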;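 also: competitive labeling of PME-1 active site by serine hydrolase directed probe; 0% = PME-1 with DMSO and 100% = wells lacking PME-1 enzyme; inhibitors block probe labeling so polarization falls and inhibition rises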
# SIAE inh: human SIAE inhibitors, primary screen, biochemical, fluorescence polarization, FP-Rh probe, 1536-well HTS; AID 1053197, 2014; inhibition, % at 9.66 µM; 0.69% of 370,000 active; SIAE FP-Rh probe binding;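 active = inhibition above a cutoff: mean of compounds within the control limits plus 3 SD of those, cut at about 17% in these data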;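 also: 0% = plate median of compound wells and 100% = probe without SIAE protein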
# PRMT1 inh: PRMT1 methyltransferase inhibitors, primary screen, biochemical, fluorescence polarization | recombinant PRMT1, activity-based probe fluorescence polarization | 1.3% of 370,000 active | AID 652257, 2013 | inhibition, % at 2.79 µM | Protein arginine N-methyltransferase 1 (Homo sapiens), Q99873;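 active = inhibition above about 21% made by adding two undisclosed values, limit read from the data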
# Fam108B counter: mouse Fam108B serine hydrolase inhibitors, primary screen, counter-screen for RBBP9 inhibitor project, biochemical, fluorescence polarization. recombinant Fam108B, FP-Rh probe fluorescence polarization. inhibition, % at 9.51 µM. 0.33% of 300,000 active. AID 1947, 2009;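 active = inhibition above the screen mean inhibition plus 3 SD, computed separately per campaign, cut at about 18% in these data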;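 also: inhibitors lower polarization as less probe binds the enzyme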
# An asterisk follows results filed as active; x = not tested or not shown; ! = not active in a repeat.
SMILES,PAD4 FP inh,TCR-CD3 inh,PME-1 inh,SIAE inh,PRMT1 inh,Fam108B counter
Cc1ccc(C)c(NC(=O)COC(=O)c2cc3ccccc3oc2=O)c1,-1.4,5.5,27.4*,6.3,-1.6,x
COC(=O)C[C@@H]1CC[C@@H]2[C@@H](COc3ccc(NC(=O)c4ccc(F)cc4)cc3C(=O)N2C)O1,x,x,x,-1.3,-1.4,x
O=C(O)c1ccccc1CSC1=NCCS1,4.2,14.3,-6.3,0.1,21.5*,1.8
CCCC[C@H]1C2CC(OC(=O)Nc3ccccc3C)C(C2)[C@H]2CCCCN21 (stereo not given in full),x,x,x,-2.1,-4.8,x
CCCCCCC(=O)Nc1nc(C)c(-c2csc(Nc3cc(OC)ccc3OC)n2)s1,-3.0,6.5,35.4*,10.9,1.6,10.7
CCOc1cc(-c2c(C#N)c(N)nc3c2CCc2ccccc2-3)ccc1O,-3.5,-0.9,-3.6,-10.1,0.0,-3.3
O=c1oc2c(-c3ccc([N+](=O)[O-])cc3)cc(O)cc2s1,-1.6,9.6,4.3,5.1,77.9*,1.4
COc1ccc(C(=O)N2CCN(c3cccc(Cl)c3)CC2)cc1S(=O)(=O)NC1CC1,3.2,3.5,7.3,-4.2,23.8*,x
O=C(OC12CCCN(C1)/C(=C/c1ccccc1)C2)c1ccc(F)cc1 (stereo not given),x,x,x,0.0,0.5,x
COc1ccc(S[C@]2(C(=O)N(C)C)CC(=O)N(C(=O)Nc3ccc(C)c(Cl)c3)[C@@H]2c2ccc(OC)cc2)cc1,x,x,x,-2.0,8.4,x
COc1ccccc1-c1c(C#N)c(N)nc2c1CCc1ccccc1-2,-14.0,-0.7,40.3*,9.3,-0.8,-1.5
CN1[C@H](Cc2ccccc2)COc2cc(N3CCSCC3)ccc2S1(=O)=O,x,x,x,1.2,2.1,x
Cc1sc2nc(CSCC(=O)N(CCC#N)c3ccccc3)[nH]c(=O)c2c1C,-5.1,20.2*,1.4,-2.3,0.9,-0.2
Cc1ccc(C(=O)NC2CCCCN(Cc3ccccc3C)C2=O)cc1 (stereo not given),x,x,x,-4.2,-5.0,x
COc1ccc(C(=O)CSc2nnc(-c3cccnc3)n2-c2ccccc2)cc1,x,x,x,-1.7,-3.1,x
COc1ccc(N=C(NN)c2ccc3ccccc3n2)cc1,-5.5,-7.0,-4.9,-1.6,26.7*,2.6
CC(C)CNC(=O)OCc1cn(Cc2ccc(F)cc2F)nn1,x,x,x,-2.7,-5.4,x
Cc1ccc(-n2c(SCC(=O)Nc3ccc(S(=O)(=O)Nc4cc(C)nc(C)n4)cc3)nnc2-c2cccs2)cc1,x,x,x,4.5,5.3,x
O=C(N/N=C/c1ccc(O)c(O)c1O)/C(=C/c1ccc([N+](=O)[O-])cc1)NC(=O)c1ccccc1,2.6,18.0,9.0,12.4,24.4*,8.2
CCOc1ccc(/C=C2\SC(=S)N(C(C(=O)O)c3ccccc3)C2=O)cc1OC (stereo not given),-3.8,3.5,35.5*,0.2,2.8,2.1
O=C(OCn1ncc(Br)c(Br)c1=O)c1c(F)cccc1F,22.0*,x,-3.3,x,x,-0.7
Cc1ccc2oc(-c3ccccc3C(=O)O)cc(=O)c2c1,2.5,-2.5,1.2,0.9,0.0,5.3
Cc1cc(O)c(Oc2cc(C)cc(O)c2O)c(O)c1,-7.8,12.8,3.4,5.5,37.6*,-0.6
CCc1nnc(N/N=C/c2cc(Br)c(O)cc2O)n1N,37.2*,-0.1,-3.3,9.0,6.3,3.6
Cc1sc2nc(CSCC(=O)N(C)CC(=O)Nc3ccc(F)cc3)[nH]c(=O)c2c1C,-6.0,5.8,0.8,6.5,23.1*,-3.0
SMILES,PAD4 FP inh,TCR-CD3 inh,PME-1 inh,SIAE inh,PRMT1 inh,Fam108B counter
Cc1ccc(C(=O)NCCc2sc(C)nc2C)cc1,-3.5,1.5,-4.7,-1.1,23.4*,2.3
O=C1C2C3C=CC(CO)(O3)C2C(=O)N1c1ccc(-c2ccccc2)cc1 (stereo not given),-4.2,x,-2.4,x,x,-8.2
O=C(Nc1c(-c2ccc(F)cc2)nc2ncccn12)c1ccccc1,x,x,x,1.2,1.9,x
S=c1[nH]nc(Nc2ccccc2Cl)s1,0.7,1.2,-3.9,-5.5,23.4*,-3.3
Cn1c(=O)c(=O)n(C)c2cc(S(=O)(=O)N3CCN(CCO)CC3)ccc21,x,x,x,2.2,-0.4,x
COc1cccc(NC(=O)Nc2ccc3c(c2)N(C)C(=O)CS3)c1,-6.2,-6.6,32.3*,5.9,-1.7,15.1
COc1ccc(OCCOc2ccc(S(=O)(=O)N3CCCC3)cc2[N+](=O)[O-])cc1,2.3,0.3,7.5,3.8,-0.2,x
COc1cc(N=c2c([N+](=O)[O-])nn(-c3ccc4c(c3)OCCO4)n2O)cc(OC)c1,-4.9,-2.5,8.9,0.6,-0.1,5.8
COc1cccc(S(=O)(=O)Nc2ccc3c(c2)OCCO3)c1,x,1.9,x,2.5,-1.8,x
O=C1CCCc2ccccc2N1Cc1ccc(F)cc1,-0.5,-6.5,4.3,-1.1,2.2,-1.2
Cc1ccc2c(c1)c1nnc(SCC(=O)N3CCN(c4ccc(F)cc4)CC3)nc1n2CC(=O)O,-2.7,-9.9,-2.2,1.1,22.3*,-2.4
CC(C)(C)c1ccc(-c2nnc(SCC(=O)Nc3ccc(S(=O)(=O)Nc4nccs4)cc3)n2Cc2ccco2)cc1,x,x,x,-29.1,22.0*,x
CCCCn1c2ccccc2c2nnc(SCC(=O)NC3=NN=C(c4ccccc4)CS3)nc21,21.2*,-5.4,1.7,-12.7,44.7*,1.4
Cc1ccc2cc(CN(Cc3ccc4c(c3)OCO4)Cc3nnnn3Cc3ccco3)c(=O)[nH]c2c1,-6.9,2.1,-2.7,-9.3,4.8,-3.9
Cc1ccc(S(=O)(=O)NC2=C(N3CCN(Cc4ccccc4)CC3)C(=O)c3ccccc3C2=O)cc1,-5.0,1.0,1.9,-4.5,-3.9,0.0
O=C1Nc2cc(Cl)ccc2Nc2cscc21,3.5,2.2,-0.6,10.9,23.1*,-0.2
N#CCC[C@@H]1CC[C@]2(CCCN(Cc3ccc(Cl)cc3)C2)O1,x,x,x,-2.6,0.7,x
Cc1cccc(-c2n[nH]c(=S)n2/N=C/c2ccc(C)o2)c1,5.1,-1.1,-3.7,0.8,21.7*,3.7
CCN(C(=O)[C@@H](C)[C@@H](O)c1ccc2ccccc2c1)c1ccccc1,x,x,x,-0.7,2.0,x
O=S1(=O)C=CCN1Cc1cn(Cc2ccc(Cl)cc2)nn1,x,x,x,-0.8,4.3,x
CNCc1ccccc1Sc1ccc(O)c(O)c1,-0.6,10.9,3.7,10.3,65.7*,5.1
COc1ccccc1-n1c(=S)[nH]c2c(sc(=S)n2-c2ccccc2)c1=O,-1.2,1.2,10.6,-3.3,83.0*,3.7
O=C(CCl)c1cc2c3c(c1)CC(=O)N3CCC2,4.4,-4.3,5.0,1.0,7.6,-1.7
CCCCc1ccc2nc(NC(=O)c3ccc(Br)o3)sc2c1,x,x,x,-10.3,2.6,x

# Source: PubChem (The Scripps Research Institute Molecular Screening Center)
